Compound activity as filed in PubChem BioAssay.
This is a sample that favours compounds with a hit; in the whole collection about 3.6% have one here.
Pf apPOL block: Pf-apPOL DNA polymerase inhibition | 0.25% of 210,000 active | inhibition, % at 10 µM | Recombinant Pf-apPOL, molecular beacon fluorescence, 1.5 h
mHTT CaM bind: mHTT-calmodulin interaction abrogation | AlphaScreen His-mHTT/GST-CaM binding, luminescence | inhibition, % at 15 µM | 3.6% of 190,000 active;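 also: 0% = both proteins with DMSO and 100% = one protein alone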
* = called active by the depositor. Rule as the data show it: active = inhibition above about 50%; inactive = the rest.

Screening COc1ccccc1CCC(=O)N1CCC(Cc2nc3cccnc3n2C(C)C)C1 (stereo not drawn) returned Pf apPOL block -5 and mHTT CaM bind 11.
O=c1cc(CN2CCCCC2)c2cc3c(cc2o1)CCC3 was read as Pf apPOL block 7 and mHTT CaM bind -7.
`Cn1c(C(=O)NCCN2CCCC2)cc2c1CCN(Cc1cccc(F)c1)C2` gave Pf apPOL block 12 and mHTT CaM bind 79*.
CC(=O)Nc1ccc(N2C(=O)/C(=C/c3ccc(Cl)cc3)C=C2c2ccccc2)cc1 was read as Pf apPOL block -1 and mHTT CaM bind 31.
Screening CC1=C(C(=O)Nc2ccc(Br)c(C)c2)C2(CCC(C)CC2)OC1=O (stereo not drawn) returned Pf apPOL block 5 and mHTT CaM bind 99*.
`Cc1cc(C)c(C(=O)N2CCC(CC(=O)NC3CCCCCC3)CC2)[nH]1` gave Pf apPOL block 0 and mHTT CaM bind 4.
Screening COc1ccc(OC)c(Nc2nc(C)nc3sc(C)cc23)c1 returned Pf apPOL block -14 and mHTT CaM bind 52*.
`Cc1ccc(C2=N/C(=C\c3ccc(Br)o3)C(=O)O2)cc1[N+](=O)[O-]` gave Pf apPOL block 7 and mHTT CaM bind 37.
Screening N#CC1=C(N)Oc2c(C=Nc3ccccc3)ccc(O)c2C1c1ccccc1[N+](=O)[O-] (stereo not drawn) returned Pf apPOL block -10 and mHTT CaM bind 100*.
Screening Cc1ccc(O)c(N=Cc2ccc(Br)c([N+](=O)[O-])c2)c1 returned Pf apPOL block -11 and mHTT CaM bind 58*.
Screening O=C(c1ccncc1)N(c1ccc2oc3c(c2c1)CCCC3)S(=O)(=O)c1ccc(F)cc1 returned Pf apPOL block 3 and mHTT CaM bind 58*.
For Oc1ccc(Br)c(C(Nc2ccccn2)c2ccc3cccnc3c2O)c1 (stereo not drawn) the results were Pf apPOL block -4 and mHTT CaM bind 100*.
`C(=C\c1nc2ccccc2[nH]1)/c1nc2ccccc2[nH]1` gave Pf apPOL block -1 and mHTT CaM bind 1.
Cc1c(Cl)cccc1N1CCN(C(=O)c2ccccc2F)C(C)C1=O (stereo not drawn) was read as Pf apPOL block -4 and mHTT CaM bind -5.
`COc1ccc(Cl)cc1NC(=O)CN1C(=O)CC(C)Sc2ccccc21` (stereo not drawn) gave Pf apPOL block -4 and mHTT CaM bind 0.
`COc1ccc(CN2CCc3nc(N4CCOCC4)ncc3C2)c(OC)c1` gave Pf apPOL block 2 and mHTT CaM bind 38.
Screening O=S(=O)(c1c(F)cccc1F)N(CCc1ccc(F)cc1)C[C@@H](O)COCc1ccccc1 returned Pf apPOL block -4 and mHTT CaM bind 99*.
Cc1ccc(/C=C(\C#N)c2[nH]nc(N)c2C#N)cc1 was read as Pf apPOL block -1 and mHTT CaM bind 31.
For CCC(=O)N1N=C(CC)CC1(O)c1ccc(Br)cc1 (stereo not drawn) the results were Pf apPOL block -4 and mHTT CaM bind 6.
`O=C(CSc1nc2ccc([N+](=O)[O-])cc2s1)Nc1ccccc1` gave Pf apPOL block -6 and mHTT CaM bind 12.
For COc1ccc(Br)c(C(=O)C(C#N)=NNc2ccc(F)cc2)c1 the results were Pf apPOL block 2.
For COc1cccc(CNC(=O)c2c[nH]n3c(=O)c(Cl)c(C)nc23)c1 the results were Pf apPOL block -7 and mHTT CaM bind 52*.
Screening COc1ccc(NC(=O)c2cnn3c2NC(c2cccs2)CC3C(F)(F)F)cc1OC (stereo not drawn) returned Pf apPOL block 0 and mHTT CaM bind 29.
COCCNC(=O)CN1C(=O)/C(=C/c2ccc(Cl)cc2)Sc2ccccc21 was read as Pf apPOL block -5 and mHTT CaM bind 11.
O=C(NCCCN1CCN(c2cccc(Cl)c2)CC1)C1CCN(c2ccncc2)CC1 was read as Pf apPOL block 7 and mHTT CaM bind 95*.
`Cc1ccc(Cn2c(=O)cc(C(=O)NCc3ccccc3Cl)c3ccccc32)cc1` gave Pf apPOL block 12 and mHTT CaM bind 78*.
Screening CCOc1ccc(NC(=O)NCc2ccnc(N3CCCCC3)c2)cc1 returned Pf apPOL block -1 and mHTT CaM bind 15.
For O=C(NCCCN1CCCCC1)c1ccc(N2CCNC(c3ccccc3)C2)nc1 (stereo not drawn) the results were Pf apPOL block -5 and mHTT CaM bind 4.
For COc1ccc(/C=C2\c3cc([N+](=O)[O-])ccc3-c3c2cc([N+](=O)[O-])cc3[N+](=O)[O-])cc1OC the results were Pf apPOL block -4 and mHTT CaM bind 9.
O=C(Nc1c(F)c(F)c(F)c(F)c1F)c1cccs1 was read as Pf apPOL block -23 and mHTT CaM bind -8.
`O=C(c1cn2c(n1)COCC2)N1CCC(Cc2ccccc2)CC1` gave Pf apPOL block -5 and mHTT CaM bind 35.
`Cc1ccc(NC(=O)c2cccnc2-c2ccsc2)c(C)c1` gave Pf apPOL block 1 and mHTT CaM bind 1.
Cc1ccc(Cl)cc1N(Cc1ccc(C(=O)N(C)C)cc1)S(=O)(=O)c1ccccc1 was read as Pf apPOL block 0 and mHTT CaM bind 20.
`Cc1ccc(C(C)NC(=O)Cn2ccc3c(C)nn(C)c3c2=O)cc1` (stereo not drawn) gave Pf apPOL block 1 and mHTT CaM bind -2.
Screening CN(CC(=O)Nc1ccccc1F)S(=O)(=O)c1ccc2[nH]c3c(c2c1)CCCC3 returned Pf apPOL block -3 and mHTT CaM bind 37.
For c1csc(C2=NN3C(C2)c2ccccc2OC3c2ccsc2)c1 (stereo not drawn) the results were Pf apPOL block -26 and mHTT CaM bind 27.
Cn1nc(C(=O)NCc2ccccc2)c2c1CCN(C(=O)c1ccccc1Cl)C2 was read as Pf apPOL block -10 and mHTT CaM bind 34.
For O=C(COc1nsnc1N1CCCCC1)Nc1ccc(Br)cc1 the results were Pf apPOL block -9 and mHTT CaM bind 51*.
Screening COc1ccc(CNc2ccc3c(c2)CCC3)cc1 returned Pf apPOL block 4 and mHTT CaM bind 68*.
COc1nn(C)cc1C(=O)Nc1ccc(C(=O)NCc2cccs2)cc1 was read as Pf apPOL block -10 and mHTT CaM bind -16.
For Cc1ccc(N2CC(C(=O)Nc3ccc(Cl)cc3Cl)CC2=O)cc1 (stereo not drawn) the results were Pf apPOL block -5 and mHTT CaM bind -5.
For NC1CS(=O)(=O)CC1O (stereo not drawn) the results were Pf apPOL block -2 and mHTT CaM bind -5.
For CN1CCN(C(=O)C2COC3(CCCCC3)N2C(=O)Cc2cccs2)CC1 (stereo not drawn) the results were Pf apPOL block -4 and mHTT CaM bind 7.
For O=C(NC1CCc2[nH]c3cc(Cl)cc(Cl)c3c2C1)c1ccc2ncsc2c1 (stereo not drawn) the results were Pf apPOL block -5 and mHTT CaM bind 5.
`COCC(=O)N1CCc2c(c(C(=O)NCc3ccc(F)cc3)nn2C)C1` gave Pf apPOL block -9 and mHTT CaM bind -2.
`O=S(=O)(Nc1ccccc1)c1ccc2[nH]c3c(c2c1)CCCCC3` gave Pf apPOL block -6 and mHTT CaM bind 100*.
For O=C(Cc1c[nH]c2ccccc12)N(CC1CCCO1)C1(C(=O)NC2CCCCC2)CCCCC1 (stereo not drawn) the results were Pf apPOL block -1 and mHTT CaM bind 87*.
`Cn1c(-c2ccc(S(=O)(=O)O)o2)nc2ccccc21` gave Pf apPOL block 2 and mHTT CaM bind -3.
Screening CC(C)(C)c1ccc(/C=N/n2c(-c3ccc(C(C)(C)C)cc3)n[nH]c2=S)cc1 returned mHTT CaM bind inactive.
